Common to all, as to format: functional
For assay [1], the system named is Plasmodium falciparum. Description: GSK_TCMDC: Inhibition of Plasmodium falciparum 3D7 in whole red blood cells, using parasite LDH activity as an index of growth. Test compounds present at 2uM.
The test system of assay [2] is Plasmodium falciparum. Description: GSK_TCMDC: Inhibition of Plasmodium falciparum Dd2 in whole red blood cells, using parasite LDH activity as an index of growth. Test compounds present at 2uM.
A further assay has as its system HepG2. As to the kind of experiment: GSK_TCMDC: Percent inhibition of human HepG2 cell line. Test compounds present at 10uM.

In general, Inhibition refers to how much of the control response was suppressed. On to `CC(C)N(Cc1ccccc1)C(=O)CN1C(=O)COc2ccc(S(=O)(=O)N3CCCCCC3)cc21`, for which the Inhibition is 99% in the assay with Plasmodium falciparum [1], 99% with Plasmodium falciparum [2] and 0% in the assay with HepG2.

Consider `CCC(Cc1cnc2nc(N)nc(N)c2n1)c1ccc(C(=O)N[C@@H](CCC(=O)O)C(=O)O)cc1` (stereo partly specified) [EDATREXATE], for which the Inhibition with Plasmodium falciparum [1] is on record as 93%; in the assay on Plasmodium falciparum [2] it was 98%; in the assay with HepG2 it was 64%.

Take `COc1ccc(Nc2nccc(N3CCC(NC(=O)c4cccc(NC(C)=O)c4)C3)n2)cc1` (stereo unspecified): the values for the Inhibition with Plasmodium falciparum [1], in the assay on Plasmodium falciparum [2] and with HepG2 were 92%, 84% and 0%, respectively.

For `Cc1ccc(F)c(C(=O)Nc2cccc(-c3nn4ccccc4c3-c3ccnc(Nc4cccc(F)c4)n3)c2)c1F`, the Inhibition in the assay with Plasmodium falciparum [1] stood at 98%; with Plasmodium falciparum [2], 60%; in the assay on HepG2, 35%.

As to `Cc1nc(-c2nc(N3CCC(O)CC3)ncc2-c2ccsc2)sc1C`, the Inhibition with Plasmodium falciparum [1] is 83%; with Plasmodium falciparum [2], 35%; in the assay on HepG2 it was 6%.

For `COc1cc(OC)c(NC(=O)Nc2ccnc3ccccc23)cc1Cl`, the Inhibition stood at 97% with Plasmodium falciparum [1], 9% in the assay with Plasmodium falciparum [2] and 19% in the assay on HepG2.

As for `O=C(c1cc(C(=O)Nc2ccccc2)c(=O)n(-c2ccccc2)c1)c1cc(Cl)ccc1O`, the Inhibition with Plasmodium falciparum [1] was determined as 100%; with Plasmodium falciparum [2], 95%; with HepG2 it was 9%.

For `Br.CN(C)CCCOc1ccc(-c2csc(NC(=N)NCc3ccccc3)n2)cc1`, the Inhibition with Plasmodium falciparum [1] worked out at 100%; in the assay with Plasmodium falciparum [2] it was 97%; with HepG2 it was 57%.

On to `COc1ccc(Cn2c(N3CCN(S(=O)(=O)c4ccc(OC)cc4)CC3)nc3c2c(=O)n(CC2CC2)c(=O)n3CC2CC2)cc1`, for which the Inhibition is reported as 92% with Plasmodium falciparum [1], 39% in the assay with Plasmodium falciparum [2] and 0% in the assay on HepG2.

On to `O=C(Nc1ccc(Oc2ccccc2)cc1)N[C@H]1CCN(Cc2ccc(OCCCN3CCCCC3)cc2)C1`, for which the Inhibition is reported as 100% in the assay with Plasmodium falciparum [1], 6% with Plasmodium falciparum [2] and 13% with HepG2.

Regarding `Cc1cccc2nc(-c3ccc(-c4ccc(NC(=O)NC5CC5c5ccccc5)cc4)cc3)[nH]c12` (stereo unspecified), the Inhibition in the assay with Plasmodium falciparum [1] stood at 96%; in the assay on Plasmodium falciparum [2], 3%; in the assay on HepG2, 28%.

For the compound `CC(C)CCn1c(Sc2ccc(C#N)c([N+](=O)[O-])c2)nnc1-c1cccc(Cl)c1`, the Inhibition in the assay on Plasmodium falciparum [1] was 96%; in the assay with Plasmodium falciparum [2], 82%; in the assay on HepG2, 33%.

For `O=C(NCCCCN1CCC(c2cccc3ccccc23)CC1)c1ccc(-c2ccc(C(F)(F)F)cn2)cc1`, the Inhibition with Plasmodium falciparum [1] came to 91%; with Plasmodium falciparum [2], 36%; with HepG2, 31%.

Turning to `Cc1cc(NC(=O)c2cccs2)ccc1OC1CCN(Cc2ccc(F)cc2)C1.O=C(O)C(F)(F)F` (stereo unspecified), the Inhibition is listed as 95% with Plasmodium falciparum [1], 92% in the assay with Plasmodium falciparum [2] and 0% in the assay with HepG2.

As to `CCNc1cc(C(=O)N[C@@H](Cc2ccccc2)[C@H](O)CNC2CCC(F)(F)CC2)c(F)c(N2CCCCS2(=O)=O)c1.O=CO`, the results for the Inhibition with Plasmodium falciparum [1], with Plasmodium falciparum [2] and in the assay on HepG2 were 100%, 97% and 0%, respectively.

For the compound `CC(C)CNCc1ccc(-c2cccc(-c3nc4ccccc4[nH]3)c2)cc1.O=C(O)C(F)(F)F`, the results for the Inhibition in the assay on Plasmodium falciparum [1], with Plasmodium falciparum [2] and in the assay with HepG2 were 99%, 98% and 53%, respectively.

On to `COc1ccc(CN(C)CCCCc2ccc(NC(=O)COc3cccc4sc5ccccc5c(=O)c34)cc2)cc1OC.O=C(O)C(=O)O`, for which the Inhibition with Plasmodium falciparum [1] was determined as 100%; with Plasmodium falciparum [2], 84%; in the assay with HepG2, 26%.

On to `COc1cc(-c2cc(-c3ccc(OCCN(C)C)cc3)[nH]c2-c2ccncc2)ccc1Cl.Cl`, for which the Inhibition came out at 100% in the assay with Plasmodium falciparum [1], 100% with Plasmodium falciparum [2] and 28% with HepG2.

Turning to `COc1cc2ccccc2cc1CNCCCCCCNCc1cc2ccccc2cc1OC.CS(=O)(=O)O`, the Inhibition is recorded as 100% with Plasmodium falciparum [1], 24% in the assay with Plasmodium falciparum [2] and 98% in the assay on HepG2.

For the compound `COc1ccc(C(=O)Cn2nc(-c3ccc(Cl)cc3)ccc2=O)c(OC)c1`, the Inhibition in the assay with Plasmodium falciparum [1] stood at 93%; with Plasmodium falciparum [2], 70%; in the assay with HepG2, 0%.

As to `c1cncc(Oc2ccc(Nc3ccnc4cc(-c5cccc(CN6CCOCC6)c5)ccc34)cc2)c1`, the Inhibition in the assay with Plasmodium falciparum [1] stood at 100%; in the assay on Plasmodium falciparum [2], 100%; in the assay with HepG2 it was 14%.

`CC(C)c1ccc(S(=O)(=O)Nc2cccc(CCN3CCC(N4CCCCC4)CC3)c2)cc1`: the Inhibition is listed as 100% in the assay on Plasmodium falciparum [1], 35% in the assay with Plasmodium falciparum [2] and 37% with HepG2.

With `c1ccc(-c2ccc(-c3nc4ccccc4[nH]3)cc2)cc1`, the Inhibition in the assay with Plasmodium falciparum [1] is listed as 93%; with Plasmodium falciparum [2], 83%; with HepG2 it was 10%.

On to `CS(=O)(=O)c1cccc(-c2cnc3[nH]cc(-c4cccc(CCN)c4)c3c2)c1.O=C(O)C(F)(F)F`, for which the results for the Inhibition in the assay on Plasmodium falciparum [1], in the assay with Plasmodium falciparum [2] and with HepG2 were 99%, 74% and 0%, respectively.

Regarding `CCN(CCCNc1nc(=S)[nH]c2cc(OC)c(OC)cc12)c1ccccc1`, the Inhibition with Plasmodium falciparum [1] is 100%; in the assay with Plasmodium falciparum [2] it was 23%; with HepG2 it was 14%.

Consider `CCc1cn2c3c(cc(C(=O)N[C@@H](Cc4ccccc4)[C@H](O)CNCc4ccc(C)cc4)cc13)N(C)S(=O)(=O)CC2.O=CO`, for which the results for the Inhibition with Plasmodium falciparum [1], in the assay with Plasmodium falciparum [2] and with HepG2 were 99%, 98% and 0%, respectively.

Turning to `COc1ccc(Nc2ncc3c(-c4cccc(NC(=O)c5ccc(N)cc5)c4)c[nH]c3n2)cc1OC`, the figures for the Inhibition in the assay with Plasmodium falciparum [1], in the assay on Plasmodium falciparum [2] and with HepG2 were 84%, 31% and 83%, respectively.

Source of the values: ChEMBL document CHEMBL1157539, “Thousands of chemical starting points for antimalarial lead identification” (Nature, 2010).
